IMPase Li cell: cell-permeable IMPase inhibitors with lithium potentiation | 210,000 compounds, 0.35% hits | Potency, µM (top dose mostly 59.4 µM), without a hit: top-dose activity, negative = IMPase inhibition, hits mostly inhibitors | CHO-M1 cells, IP1 TR-FRET (IP-One), carbachol + lithium | AID 1457;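 further: IP1 builds up when IMPase is blocked and the TR-FRET signal falls; potency means the concentration at half of the fitted maximal effect; plate controls were basal vehicle for no effect and high inhibitor control for full effect; nearly all actives have a fitted effect of over 50% in size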
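Steps: plate 2000 CHO-M1 cells per well and culture 16–30 h; add compound and lithium; incubate 30 min, 37C; add d2-IP1 tracer and Eu cryptate anti-IP1 antibody in lysis buffer; read after 10 min at room temperature.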
JMJD2E inh: JMJD2E (human) inhibition | JMJD2E catalytic domain, FDH-coupled NADH fluorescence (FDH is formaldehyde dehydrogenase) | Potency, µM (top dose mostly 57.1 µM), inactives show top-dose activity change, negative = inhibition, hits mostly inhibitors | 230,000 compounds, 1.6% hits; active means well fitted inhibition curve with a large enough effect, not every such curve was filed as active; inconclusive means small, poorly fitted or top-dose-only effect, or another doubt; inactive means no such curve, though single readings can be large or run the other way;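 further: potency means the concentration at half of the fitted maximal effect; 0% = wells with enzyme and -100% = buffer wells without enzyme; nearly all actives have a fitted effect of over 50% in size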
NPSR antag: blocks cAMP signaling of the human neuropeptide S receptor | Q6W5P4 | CHO-NPSR cells, cAMP TR-FRET, antagonist mode | Potency, µM (doses to about 38.3 µM), without a hit: at the highest dose activity change, negative = inhibition, most hits filed as inhibitors | 220,000 compounds, 1% hits | AID 1461; further: potency means the concentration at half of the fitted maximal effect; on the % scale 0 is the no-effect control and ±100 the full control effect; nearly all actives have a fitted effect of over 50% in size
Epigenetic derep: regulators of epigenetic silencing causing reporter derepression in mouse cells; murine LDR cells, GFP reporter derepression, 30 h; Potency, µM (top dose mostly 53.9 µM), for the others: top-dose GFP activation, most hits filed as activators; 280,000 compounds, 0.2% hits; further: potency means the concentration at half of the fitted maximal effect; % of control where 0% means no effect; nearly all actives have a fitted effect of over 60% in size
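Reporter derepression read as number of fluorescent GFP-positive objects, 20-120 um in size, counted by laser-scanning cytometer. Mouse LDR line with an epigenetically silenced CMV-GFP locus; compound incubation 30 h, 37 C.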
Sfp PPTase inh: blocks B. subtilis Sfp PPTase activity; 310,000 compounds, 3.5% hits; Biochemical Sfp PPTase activity, qHTS; Potency, µM, without a hit: largest response in the series, negative = inhibition, most hits filed as inhibitors; Q9F4F7;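 further: the enzyme is Sfp with the accession as filed and its product quenches rhodamine fluorescence; potency means the concentration at half of the fitted maximal effect; 0% = enzyme reaction without inhibitor and -100% = no enzyme wells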
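Fluorescence-quenching assay with 15 nM Sfp, 5 uM rhodamine-CoA and 12.5 uM BHQ-2-labelled ybbR peptide in pH 7.6 Hepes/MgCl2 buffer. Enzyme was pre-incubated with compound for 15 min at room temperature. Rate was taken from the 30-min fluorescence change (525/598 nm).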
GCN5L2 inh: inhibitors of human GCN5L2 histone acetyltransferase. Potency, µM (titrated, usually from 58.9 µM), for inactives: top-dose activity change, negative = inhibition, most hits filed as inhibitors. Q92830. 390,000 compounds, 0.21% hits. GCN5L2 HAT assay, ThioGlo1 CoA-SH fluorescence. AID 504327; further: potency means the concentration at half of the fitted maximal effect; on the % scale 0 is the no-effect control and ±100 the full control effect
Target sequence (Q92830 whole entry, looked up): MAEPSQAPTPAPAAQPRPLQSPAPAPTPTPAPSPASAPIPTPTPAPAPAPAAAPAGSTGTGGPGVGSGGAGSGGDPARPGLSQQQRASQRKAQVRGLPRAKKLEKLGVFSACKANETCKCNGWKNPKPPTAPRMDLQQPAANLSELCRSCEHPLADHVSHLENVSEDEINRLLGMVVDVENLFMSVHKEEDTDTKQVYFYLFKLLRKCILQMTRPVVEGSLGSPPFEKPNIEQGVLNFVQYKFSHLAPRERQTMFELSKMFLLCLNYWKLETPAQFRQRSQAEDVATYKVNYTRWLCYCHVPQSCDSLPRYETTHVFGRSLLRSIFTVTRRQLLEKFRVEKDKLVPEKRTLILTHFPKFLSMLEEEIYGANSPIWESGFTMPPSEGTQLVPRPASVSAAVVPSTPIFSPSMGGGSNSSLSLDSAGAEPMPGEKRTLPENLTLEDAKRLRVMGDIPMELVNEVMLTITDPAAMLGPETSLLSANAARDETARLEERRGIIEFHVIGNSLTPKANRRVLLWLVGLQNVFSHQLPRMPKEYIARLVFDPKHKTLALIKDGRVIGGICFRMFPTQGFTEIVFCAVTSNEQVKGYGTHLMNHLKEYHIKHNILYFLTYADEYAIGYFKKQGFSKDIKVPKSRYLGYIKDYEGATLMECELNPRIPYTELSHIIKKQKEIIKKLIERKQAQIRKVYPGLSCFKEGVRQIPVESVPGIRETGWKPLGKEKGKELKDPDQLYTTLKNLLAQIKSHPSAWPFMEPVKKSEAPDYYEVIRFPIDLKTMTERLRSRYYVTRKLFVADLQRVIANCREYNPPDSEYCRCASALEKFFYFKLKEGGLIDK
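Free CoA generated was detected with ThioGlo1 (50uM) fluorescence at Ex340nm/Em540nm, read immediately and after 20 min at room temperature. Enzyme, 20 nM in HEPES pH 7.5 buffer, saw compounds 15 min before adding 75uM H3(1-25) peptide and 70uM acetyl-CoA.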
Sfp inh conf: confirmation of Bacillus subtilis Sfp PPTase inhibitors; shares compounds with Sfp PPTase inh; Sfp PPTase enzymatic assay, qHTS titration; Potency, µM (titrated, usually from 114 µM), inactives show at the top dose activity change, negative = inhibition, usual class: inhibitors; 380 compounds, 79% hits; AID 2701;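 further: potency means the concentration at half of the fitted maximal effect; plate controls were uninhibited Sfp reaction for no effect and no enzyme control for full effect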
Sfp PPTase gel: Blocks Sfp PPTase activity, gel read-out; shares compounds with Sfp PPTase inh; purified Sfp, gel-based phosphopantetheinylation read-out; Potency, µM, usual class: inhibitors; 210 compounds, 20% hits; AID 2707;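 active means potency below 100 µM; inconclusive means dose-dependent response but potency above 100 µM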;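 further: band intensities scaled against SCH202676 control wells before curve fitting; potency is an IC50 for inhibitors of Sfp transfer activity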
* hit, by the source's call; i = inactive; ? = inconclusive; nt = no result shown; ! = not confirmed by another sample; [ ] = dose if it differs, or a comment. Hits are enriched below; roughly 3.6% of the tested compounds scored in any of these assays. Unless noted, the call rests on the fitted dose curve; in most records, active means well fitted curve in the direction sought with a large enough effect; inconclusive means small, poorly fitted or top-dose-only effect, or another doubt; inactive means no such curve, though single readings can be large; an effect the other way counts as inactive or inconclusive.

SMILES	IMPase Li cell	JMJD2E inh	NPSR antag	Epigenetic derep	Sfp PPTase inh	GCN5L2 inh	Sfp inh conf	Sfp PPTase gel
O=C(O)CCc1ccc(-c2cccs2)o1	22.3%[38.3 µM]	?	-17.0%[46.1 µM]	?	2.82µM*	-24.4%	6.63µM*	nt
Cc1ccc(-n2cc(CNCCN3CCOC3=O)c(-c3cccc(C)c3)n2)cc1	5.5%	1.5%	-11.2%	-1.1%	44.7µM*	8.6%	-10.5%	i
O=c1c2ccccc2nc(COc2ccccc2)n1/N=C/c1ccc(O)c(O)c1	nt	?	-12.9%	1.6%	-1.0%	-5.4%	nt	nt
O=C(Nc1cccs1)NC1CCCC1	22.4%[38.3 µM]	2.7%	4.1%[46.1 µM]	6.7%	-7.4%	-1.9%[0.501 µM]	nt	nt
Cc1cccc(/C=N/NC(=O)C(C)Nc2cccc3ccccc23)n1 (centres undefined)	15.7%[38.3 µM]	?	-20.0%[46.1 µM]	0.7%	-15.1%	0.1%	nt	nt
CCN(CC)S(=O)(=O)c1ccc2c(c1)nc(CCC(=O)O)n2C	nt	11.3%	2.9%	1.0%	20µM*	-7.7%	46.9µM*	nt
O=C(c1ccccc1)N1CCN(C(=S)NCc2ccco2)CC1	-6.3%	-2.9%	2.9%	5.5%	35.5µM*	-1.8%	33.2µM*	?
CCCC(=O)Nc1ccc(-c2csc(NNC(C)=O)n2)cc1	nt	-16.4%	6.6%	-3.1%	5.01µM*	-2.3%	?	?
O=S(=O)(c1ccc(N=C2NN=C(c3cc(F)ccc3F)CS2)cc1)N1CCOCC1	-12.8%	-7.1%	7.1%	5.3%	-19.7%	-25.3%	nt	nt
O=C1C(C=NCc2ccncc2)=C(O)c2ccccc21	17.5%[38.3 µM]	-7.8%	-11.5%[46.1 µM]	-0.7%	21.8%	-8.3%	nt	nt
CC1=CC2C(C)(C)CC(=O)C[C@]2(C)CC1COc1ccc2c(c1)CC(=O)C=C2 (some centres undefined)	12.2%	?	nt	-0.3%	-11.2%	nt	nt	nt
COc1cccc([C@@H]2Oc3ccc(OC)cc3C(=O)[C@H]2OC(=O)NS(=O)(=O)c2ccc(C)cc2)c1	17.5%	-21.8%	nt	-1.1%	?	nt	nt	nt
CCOC(=O)c1c(C)n(O)c2ccc(Cl)cc2c1=O	?	?	-11.5%[46.1 µM]	3.5%	35.5µM*	-27.5%	74.4µM*	i
O=C(Nc1nonc1-c1ccc(Br)cc1)c1ccco1	nt	nt	nt	-1.9%	nt	-1.0%	nt	nt
O=C1CC(c2ccco2)CC(O)=C1C=Nc1ccccc1-c1ccccc1 (centres undefined)	13.7%	?	-52.8%	-1.1%	-3.4%	-17.2%	nt	nt
Cc1nc(-c2cc(-c3nc(-c4ccc(C(C)(C)C)cc4)no3)no2)cs1	nt	-5.0%	12.9%	-0.3%	39.8µM*	-0.5%	14.8µM*	i
COc1ccc(Oc2ncc3nc(-c4cc(F)cc(F)c4)c(=O)n(C[C@H]4CCCO4)c3n2)cc1	2.9%	nt	nt	nt	-12.6%	-17.4%	nt	nt
COc1ccc(NC(=O)c2cc(Cl)ccc2NC(=O)c2ccco2)c(OC)c1	19.5%[38.3 µM]	?	-23.5%[46.1 µM]	-3.0%	15.8µM*	-9.1%	46.9µM*	i
CCCCn1c(=O)c2[nH]c(C34CC5CC(CC3C5)C4)nc2n(CCCO)c1=O	6.1%	nt	nt	9.2%	-1.9%	?	nt	nt
O=C(CSc1nc2cc([N+](=O)[O-])ccc2n1-c1ccccc1)NCc1ccc2c(c1)OCO2	-11.7%	4.6%	-16.0%	-1.0%	1µM*	50.9%	14.8µM*	nt
COc1ccc([N+](=O)[O-])cc1NC(=O)CSc1ccc2ccccc2c1	8.9%	4.7%	-5.9%	-3.2%	3.2%	-8.5%	nt	nt
S=c1[nH]nc(COc2ccccc2)n1/N=C/C=C/c1ccccc1	-12.0%	0.2%	-16.0%	3.0%	-12.8%	-18.5%	nt	nt
COc1cc2nc(N3CCN(C(=O)C4CCCO4)CC3)nc(N)c2cc1OC (centres undefined)	-19.6%[38.3 µM]	28.2µM*	-15.1%[46.1 µM]	-1.0%	56.2µM*!	-8.3%	0.4%	?
O=c1[nH]c2cc3c(cc2cc1CN(CC1CCCO1)S(=O)(=O)c1ccc(Cl)cc1)OCCO3 (centres undefined)	5.1%[38.3 µM]	?	?	0.0%	-7.7%	-5.5%	nt	nt
